Records with an inconclusive call do not appear. Values without a mark were called inactive. Active and inactive are the calls of the source. The call rests on the fitted dose curve; in most records, active means well fitted inhibition curve with a large enough effect; inconclusive means small, poorly fitted or top-dose-only effect; inactive means flat fitted curve, though single readings scatter. Non-standard residues stand in square brackets, D forms with d. Residues, ends and D or L forms follow the SMILES beside them. *: point of attachment. Sta = CC(C)C[C@H](N)[C@@H](O)CC(=O)O; Isovaleryl = CC(C)CC(=O)*

40 compounds from PubChem BioAssay (NCATS) can be followed below.
Potency means the concentration at half of the fitted maximal effect.

A short description of the assay: BET inhibitor-based combinations targeting novel dependencies in MECOM-rearranged (r) AML: AML-191 cell line (AID 2202236; further: nearly all actives have a fitted effect of over 35% in size). The note with it: AML-191 viability, CellTiter-Glo luminescence, 48 h; series mostly up to 46 µM; viability (% of control): at the top concentration. From the text: Ecotropic viral insertion site 1 (EVI1) is located on chromosome 3q26.2 as part of the MECOM (MDS and EVI1 complex) locus. Under normal hematopoiesis, EVI1 is a regulator of hematopoietic stem cell maintenance and self-renewal and EVI1 levels decrease as the cells differentiate. In approximately 5-10% of de novo acute myeloid leukemia (AML) EVI1 is aberrantly expressed, including Chromosomal inv(3)(q21;q26.2) or t(3;3)(q21;q26.2) alterations (MECOM-r) that account for about 50% of AML with EVI1 overexpression 31. AMLs with high levels of EVI1 have a poor prognosis and an overall survival time averaging between 10-14 months. EVI1 overexpression confers resistance in leukemia cells, highlighting the need to develop new targeted therapies for EVI1 overexpressing AMLs.
Here, we performed an unbiased chemical drug screening by evaluating the single agent activity of a collection of 2,480 oncology-focused, approved and investigational drugs (NCATS Mechanism Interrogation Plates, MIPE v5.0) against a panel of seven AML cell lines. These included four MECOM-r cell-lines (AML-191, AML-194, UCSD-AML1 and HNT-34) and three non-MECOM-r AMLs (MV4-11, OCI-AML3 and SET-2). Exploiting the mechanistic redundancy built in the library, we identified target-level sensitivities in MECOM-r AML cells and relative activity as compared to other AML subtypes.
A collection of 2480 mechanistically annotated dugs (MIPE v5.0) was used to screen four 3q26.2 rearranged AML cell lines and three non-3q26.2 rearranged AML cell lines. This library purposely exploits redundancy by including multiple inhibitors of key onco-targets, while simultaneously encompassing mechanistic diversity, targeting more than 800 distinct mechanisms of action. Briefly, cells were seeded in 5 uL of growth media using a Multidrop Combi dispenser into 1536 well white polystyrene tissue culture treated plates (Corning) at a density of 500cells/well. For each cell-line, for each of the 2480 drugs in MIPE v5.0 library, an 11-point dose curve was generated via a 1536 pin-tool. Plates were incubated for 48 hr at standard incubator conditions, covered by a stainless steel gasketed lid to prevent evaporation. Cell viability was determined by luminescence based, Cell Titer Glo assay (Promega). In detail, 3 uL of Cell Titer Glo were added to each well and plates were incubated at room temperature for 15 min with a stainless-steel lid in place. Luminescence readings were taken using a Viewlux (PerkinElmer) with a 2 s exposure time per plate. Compound dose-response curves were normalized to DMSO and empty well controls on each plate. Quantitative drug activity data from dose-response curves was determined utilizing area Under the Curve (AUC) and Z-transformed AUC (Z-AUC, a mean-centering transformation applied to each individual cell-line screened).
A general note: Cellular ATP, detected with luciferase, serves as a proxy for viable cell number.
On to `NC(=O)c1c(OCc2c(F)cc(Br)cc2F)nsc1NC(=O)NCCCCN1CCCC1`, for which the Potency was 26300 nM (active). For `O=C(Nc1ccc([N+](=O)[O-])cc1Cl)c1cc(Cl)ccc1O`, the Potency is 1050 nM (active). As for `COc1nc(-c2ccc3c(c2)OCO3)n(-c2ccc(NC(=O)CSc3ccccc3)cc2)n1`, the “viability (% of control)” value was 104%. As to `COC(=O)N(C)c1c(N)nc(-c2nn(Cc3ccccc3F)c3ncccc23)nc1N`, the “viability (% of control)” value is 103%. The same measure, in the same setting: in the case of `CC(C)CC(=O)N[C@H](C(=O)N[C@H](C(=O)N[C@@H](CC(C)C)[C@@H](O)CC(=O)N[C@@H](C)C(=O)N[C@@H](CC(C)C)[C@@H](O)CC(=O)O)C(C)C)C(C)C` (Isovaleryl-VV[Sta]A[Sta]-OH) it was 102%; in that of `Cc1cc(O)c2c(c1)C(=O)c1cccc(O)c1C2=O`, 106%; in that of `O=C(O)Cn1nnc(-c2cc(N3CCC(Oc4cc(F)ccc4Br)CC3)no2)n1`, 102%. Turning to `N#Cc1c(NC(=O)c2cccc3ccccc23)sc2c1CCCC2`, the Potency is 296 nM (active). On the same count and under the same terms, in the case of `CN1CCc2c(c3ccccc3n2Cc2ccc(C(=O)NO)cc2)C1` it was 20900 nM (active). The same measure, in the same setting: in the case of `NC(=O)c1ccccc1Nc1ccnc(Nc2cccc(O)c2)n1` it was 5250 nM (active). For `CC(N)C12CC3CC(CC(C3)C1)C2` (stereo not given), the “viability (% of control)” value is 104%. Same read-out and setting: then `O=C1CCC[C@@H]2[C@H]3CCC[N+]4([O-])CCC[C@@H](CN12)[C@@H]34` (stereo not given in full), with 112%. `Cc1cnc(Nc2ccc(N3CCN(C)CC3)cc2)nc1Nc1cccc(S(=O)(=O)NC(C)(C)C)c1`: the Potency was 2630 nM (active). As for `CC1=C(/C=C/C(C)=C/C=C/C(C)=C\C(=O)O)C(C)(C)CCC1`, the Potency was 5250 nM (active).

On to `O=C1NCCc2[nH]c(-c3ccncc3)cc21`, for which the Potency is 1660 nM (active).

`CN(C)CC/C=C1/c2ccccc2COc2ccc(CC(=O)O)cc21`: the “viability (% of control)” value was 105%. For the compound `COc1cc(CCc2cc(NC(=O)c3ccc(N4C[C@@H](C)N[C@@H](C)C4)cc3)n[nH]2)cc(OC)c1`, the Potency was 16600 nM (active). Consider `Cc1ccccc1C(C(=O)NC1CCCCC1)N(C(=O)Cn1ccnc1C)c1cccc(F)c1` (stereo not given), for which the “viability (% of control)” value is 108%.

As for `Cc1c(CCOc2ccc(C(=O)O)cc2)c2cc(Cl)ccc2n1C(c1ccccc1)c1ccccc1`, the “viability (% of control)” value is 119%. Regarding `C[C@@H](NCCCc1cccc(C(F)(F)F)c1)c1cccc2ccccc12`, the Potency was 23500 nM (active). The same measure, in the same setting: then `COc1cccc(-c2cc(F)ccc2C2Cc3nc(N)nc(C)c3C(=O)N2)n1` (stereo not given), with 93.4 nM (active). Turning to `CCC1(C)CC(=O)NC1=O` (stereo not given), the “viability (% of control)” value is 102% [at 92.2 µM]. With `Cc1cc(O)c2c(c1)C(=O)c1cc(O)cc(O)c1C2=O`, the Potency was 16600 nM (active).

With `COc1cc([C@@H]2c3cc4c(cc3[C@H](O)[C@H]3COC(=O)[C@@H]23)OCO4)cc(OC)c1OC`, the Potency is 662 nM (active). For `COc1cc2c(cc1OCCCN1CCCC1)N=C(N)C21CCC1`, the “viability (% of control)” value is 106%. In the case of `CC(=O)Oc1cc2c(s1)CCN(C(C(=O)C1CC1)c1ccccc1F)C2` (stereo not given), the “viability (% of control)” value is 105%.

As to `CN(C)CCc1c[nH]c2ccc(CS(=O)(=O)N3CCCC3)cc12`, the “viability (% of control)” value was 106%.

For the compound `Nc1ccn(C2CO[C@H](CO)O2)c(=O)n1` (stereo not given in full), the “viability (% of control)” value is 103%. Take `COc1cc2c(cc1OC)CC(=O)N(CCCN(C)C[C@H]1Cc3cc(OC)c(OC)cc31)CC2`: the “viability (% of control)” value was 104%. Turning to `CCCCCCCN(CC)CCCC(O)c1ccc(NS(C)(=O)=O)cc1` (stereo not given), the “viability (% of control)” value is 74.6%. As for `COc1cc2c(Oc3ccc(NC(=O)C4(C(=O)Nc5ccc(F)cc5)CC4)cc3F)ccnc2cc1OCCCN1CCOCC1`, the Potency is 662 nM (active).

In the case of `CNC(=O)c1ccc(Nc2ncc(C(F)(F)F)c(NCc3nccnc3N(C)S(C)(=O)=O)n2)cc1`, the Potency is 2950 nM (active). Consider `Cn1cc(-c2c[nH]c3ncnc(N4CCOCC4)c23)cn1`, for which the Potency was 20900 nM (active). On the same count and under the same terms, then `CC(C)(C)c1cnc(CSc2cnc(NC(=O)C3CCNCC3)s2)o1`, with 742 nM (active). For `c1cnc2cc3c(cc2n1)C1CNCC3C1`, the “viability (% of control)” value was 109%.

Regarding `CN(C)CCOc1cc(-c2cn[nH]c2)ccc1NC(=O)C1COc2ccccc2O1` (stereo not given), the Potency is 5900 nM (active). For `N[C@@H](Cc1c[nH]c2ccc(O)cc12)C(=O)O`, the “viability (% of control)” value was 91.8%. In the case of `CCC(C)(Oc1ccc(C2(c3ccc(OC(C)(CC)C(=O)O)cc3)CCCCC2)cc1)C(=O)O` (stereo not given), the “viability (% of control)” value is 118%. Turning to `Cc1c(CN2CCN(S(C)(=O)=O)CC2)sc2c(N3CCOCC3)nc(-c3cnc(N)nc3)nc12`, the Potency is 590 nM (active).

In the case of `CC(C)Cc1ccc(C(C)C(=O)O)cc1` (stereo not given), the “viability (% of control)” value is 97.6%.
